Assay outcomes (PubChem BioAssay)
An excerpt weighted towards active compounds, which were near 3.5% of everything screened.
GPR151 ag: activates the human receptor GPR151; Q8TDV0; PathHunter beta-arrestin GPR151 cells, luminescence; activation, % at 11.2 µM; 650,000 compounds, 1% hits; in the data active = activation above about 4.9%;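 note: 0% = median of compound wells and 100% = cells with positive control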
Target sequence (Q8TDV0 whole entry, looked up): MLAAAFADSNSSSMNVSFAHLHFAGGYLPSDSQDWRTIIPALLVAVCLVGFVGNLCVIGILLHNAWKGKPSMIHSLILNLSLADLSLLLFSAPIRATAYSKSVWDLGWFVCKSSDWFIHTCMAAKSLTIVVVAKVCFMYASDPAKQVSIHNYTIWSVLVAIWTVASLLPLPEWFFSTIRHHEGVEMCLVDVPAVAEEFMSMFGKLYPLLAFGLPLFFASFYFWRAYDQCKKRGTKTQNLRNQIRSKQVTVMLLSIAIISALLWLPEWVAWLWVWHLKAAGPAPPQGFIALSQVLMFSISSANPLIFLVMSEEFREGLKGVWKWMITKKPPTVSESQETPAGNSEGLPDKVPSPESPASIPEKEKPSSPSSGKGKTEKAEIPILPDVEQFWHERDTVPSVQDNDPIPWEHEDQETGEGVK
FBW7 activator: human FBW7 E3 ligase activation, primary screen. Q969H0. AlphaScreen FBW7–phospho-cyclin E peptide binding, activator screen. normalized activity (activation), % at 26.1 µM. 650,000 compounds, 0.13% hits. AID 1259310; in the data active = normalized activity above about 1.9%;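 note: purified mutant Fbw7 with reduced substrate affinity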
TEAD-YAP block: TEAD-YAP interaction inhibition; HEK-TIYL cells, TEAD-Gal4/YAP UAS-luciferase luminescence; inhibition, % at 9.12 µM; 640,000 compounds, 1.4% hits; in the data active = inhibition above about 32%;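 note: 0% = median of test compound wells and 100% = reference inhibitor wells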
MITF inh: blocks human microphthalmia-associated transcription factor | inhibition, % at 2.6 µM | O75030 | AlphaScreen MITF homodimerization, bead proximity signal | 650,000 compounds, 0.91% hits | AID 1259374; in the data active = inhibition above about 50%;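 note: 0% = vehicle wells with protein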
GPR151 conf act: confirmation of human GPR151 activators; shares compounds with GPR151 ag; GPR151 PathHunter beta-arrestin cells, luminescence, 90 min; % of EA-reagent control over plate median; activation, % at 11.2 µM; 6,700 tested, under 10 active; AID 1508609;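 active = mean percent activation across replicates above the confirmation screen cutoff of 4.91%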
GPR119 counter: counter-screen for GPR151 activators: effect on human GPR119; shares compounds with GPR151 ag; GPR119 PathHunter beta-arrestin cells, luminescence, 90 min; 0 = compound-well median, 100 = enzyme-acceptor control; activation, % at 11.2 µM; 6,700 compounds, 0.3% hits; AID 1508611;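 active = mean percent activation in the counterscreen above 29.09%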;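 note: counterscreen on off-target GPR119 to flag nonselective hits from the GPR151 activator screen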
Starred values were filed as active, the others as inactive; ! = not confirmed by another sample.

How did O=C(NCCO)C(=O)NCC1OCCCN1S(=O)(=O)c1ccc(Cl)cc1 (configuration not stated) do in these assays?
GPR151 ag: 1; FBW7 activator: 0; TEAD-YAP block: -2; MITF inh: -1

What do the screens show for `CCOC(=O)c1c(NC(=O)CSc2ccccn2)sc2c1CCCC2`?
GPR151 ag: 6.8*; FBW7 activator: 0; TEAD-YAP block: -11; MITF inh: 11; GPR151 conf act: 0; GPR119 counter: -3

What do the screens show for `COc1ccccc1C(=O)Nn1c(=S)[nH]c2ccccc2c1=O`?
GPR151 ag: -2; FBW7 activator: 0; TEAD-YAP block: -29; MITF inh: 3

Results for CSc1nsc(SC)c1C(=O)N1CCN(S(=O)(=O)c2ccc(C)cc2)C1C (configuration not stated) ?
GPR151 ag: 5.0*; FBW7 activator: 0; TEAD-YAP block: 3; MITF inh: 3; GPR151 conf act: 1; GPR119 counter: 10

Results for O=C1C(Cl)=C(Nc2ccc(F)cc2)C(=O)N1c1ccc(Br)cc1 ?
GPR151 ag: -1; FBW7 activator: 0; TEAD-YAP block: 14; MITF inh: 14

Results for Cc1cc(F)ccc1NC(=O)CCNc1c(N2CCCC2)c(=O)c1=O ?
GPR151 ag: 5.0*; FBW7 activator: 0; TEAD-YAP block: -3; MITF inh: 14; GPR151 conf act: 0; GPR119 counter: -13

Results for Nc1nnc(SCc2nc3sc4c(c3c(=O)[nH]2)CCCC4)s1 ?
GPR151 ag: -1; FBW7 activator: 0; TEAD-YAP block: -8; MITF inh: 1

What do the screens show for `N#Cc1ccc(C(=O)C(=O)c2ccccc2)cc1C#N`?
GPR151 ag: -1; FBW7 activator: 1; TEAD-YAP block: -7; MITF inh: 0

What do the screens show for `Cc1ccc(-c2nc(-c3ccccc3)c(-c3ccc(C(=O)c4ccccc4)cc3)[nH]2)cc1`?
GPR151 ag: 9.6*; FBW7 activator: 0; TEAD-YAP block: -6; MITF inh: -6; GPR151 conf act: 1; GPR119 counter: 20

How did C/C(=N\NC(=O)c1ccc(CN2c3cccc4cccc(c34)S2(=O)=O)cc1)c1ccco1 do in these assays?
GPR151 ag: 2; FBW7 activator: 0; TEAD-YAP block: -2; MITF inh: 4

Results for COc1ccc(Br)cc1/C=N\NC(=O)CNc1ccccc1C ?
GPR151 ag: 0; FBW7 activator: 0; TEAD-YAP block: -1; MITF inh: -3

How did O=C(Cn1c(=O)[nH]c2ccsc2c1=O)NC1CCCCC1 do in these assays?
GPR151 ag: 5.3*; FBW7 activator: 1; TEAD-YAP block: -5; MITF inh: 7; GPR151 conf act: 0; GPR119 counter: 2

How did N[C@@H]1CONC1=O do in these assays?
GPR151 ag: 6.7*!; FBW7 activator: 0; TEAD-YAP block: -6; MITF inh: -12; GPR151 conf act: 0; GPR119 counter: -7

What do the screens show for `Cc1c(C(=O)O)[nH]c2c1C(=O)CC(c1ccccc1Cl)C2` (configuration not stated)?
GPR151 ag: -2; FBW7 activator: 0; TEAD-YAP block: -2; MITF inh: -6

Results for CC(C)c1[nH]nc2c1C(C(C)C)C(C#N)=C(N)O2 (configuration not stated) ?
GPR151 ag: 8.3*; FBW7 activator: 0; TEAD-YAP block: 0; MITF inh: 3; GPR151 conf act: 1; GPR119 counter: -6

How did CC(=O)Nc1ccc(CSc2ccccc2)cc1C do in these assays?
GPR151 ag: -1; FBW7 activator: 0; TEAD-YAP block: -54; MITF inh: 4

How did COc1cc(Br)cc2cc(C(=O)Nc3ccc(O)cc3)c(=O)oc12 do in these assays?
GPR151 ag: 7.6*; FBW7 activator: 0; TEAD-YAP block: -1; MITF inh: -17; GPR151 conf act: 0; GPR119 counter: 8

How did C=CCn1c(SCC(=O)Nc2ccccc2F)nc2sc3c(c2c1=O)CCC(C)C3 (configuration not stated) do in these assays?
GPR151 ag: 8.7*; FBW7 activator: 0; TEAD-YAP block: 7; MITF inh: 2; GPR151 conf act: 0; GPR119 counter: -9

Results for C=CCSc1nnc2c(n1)OC(c1ccc(OCCC)cc1)Nc1ccccc1-2 (configuration not stated) ?
GPR151 ag: -2; FBW7 activator: 0; TEAD-YAP block: -50; MITF inh: -4

What do the screens show for `CCOc1cccc(NC(=O)/C(C#N)=C\c2ccc(OCC(=O)O)c(Br)c2)c1`?
GPR151 ag: 6.1*; FBW7 activator: 0; TEAD-YAP block: 4; MITF inh: -9; GPR151 conf act: -1; GPR119 counter: -9

What do the screens show for `CCn1c(=O)c2c(nc3n(CC)c(C)cn23)n(C)c1=O`?
GPR151 ag: 1; FBW7 activator: 0; TEAD-YAP block: 7; MITF inh: -3

Results for Cc1ccccc1NCC(=O)N/N=C\c1ccc(I)o1 ?
GPR151 ag: -1; FBW7 activator: 0; TEAD-YAP block: 0; MITF inh: -2

Results for C#CCNc1cc(-c2ccccc2)nc2ncnn12 ?
GPR151 ag: 7.1*; FBW7 activator: 0; TEAD-YAP block: 0; MITF inh: -1; GPR151 conf act: 0; GPR119 counter: -3

What do the screens show for `CN(C)c1cccc(Nc2nc(N)c3ncn(-c4ccsc4)c3n2)c1`?
GPR151 ag: -1; FBW7 activator: 0; TEAD-YAP block: 10; MITF inh: 9

Results for Cc1nc(NC(C)c2ccccc2)cc(-c2ccccc2F)n1 (configuration not stated) ?
GPR151 ag: 5.8*; FBW7 activator: 0; TEAD-YAP block: 2; MITF inh: 12; GPR151 conf act: -2; GPR119 counter: -10

How did CCOC(=O)C1CCC(CN(Cc2ccccc2Cl)S(=O)(=O)c2ccc(C)cc2)CC1 (configuration not stated) do in these assays?
GPR151 ag: 0; FBW7 activator: 0; TEAD-YAP block: 1; MITF inh: -11

What do the screens show for `COC(=O)c1c(C)oc2ccc(OC(=O)c3ccccc3OC)cc12`?
GPR151 ag: 1; FBW7 activator: 0; TEAD-YAP block: 6; MITF inh: -4

How did CCOc1ccc(NC(=O)CSc2nnc(-c3cccn(C)c3=O)n2CC)cc1 do in these assays?
GPR151 ag: 0; FBW7 activator: 0; TEAD-YAP block: 6; MITF inh: -9

Results for Nc1c(Cl)cc(Cl)cc1C(=O)OCC(=O)N1CCCC1 ?
GPR151 ag: 7.5*; FBW7 activator: 0; TEAD-YAP block: -6; MITF inh: 4; GPR151 conf act: 2; GPR119 counter: 5

What do the screens show for `O=C1OC(c2ccccc2Br)=N/C1=C\c1ccc(I)cc1`?
GPR151 ag: 5.3*; FBW7 activator: 0; TEAD-YAP block: 6; MITF inh: 13; GPR151 conf act: -1; GPR119 counter: -11
